High-throughput results from PubChem.
TexasRed fluor – Texas Red fluorescence interference in TRb-SRC2 counter-screen. TRb/SRC2 Texas Red total fluorescence interference. Potency, µM (top dose mostly 106 µM), for inactives: at the highest dose fluorescence change, negative = quenching. hit rate 0.29% among 280,000. AID 1479; active means well fitted curve in either direction with a large enough effect; inconclusive means small, poorly fitted or top-dose-only effect
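Human TRβ ligand-binding domain (0.6 uM) and Texas Red SRC2 peptide (20 nM) in Tris buffer with 1 uM T3 and 5% DMSO were incubated with pinned compound for 5 hr at ambient temperature. Total fluorescence was computed as S + 2P (555/632 nm).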
Tau fluor cs – counter-screen for tau fibril formation inhibitors | tau K18 P301L Alexa594 fluorescence, heparin fibrillization | Potency, µM (doses to about 57.7 µM), for inactives: top-dose activity change, negative = decrease | hit rate 0.93% among 280,000 | AID 1463; further: nearly all actives have a fitted effect of over 55% in size
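Human K18 P301L tau (15 uM unlabeled plus 0.24 uM Alexa 594-labeled, final) in 100 mM sodium acetate pH 7 was mixed with compound and 20 uM heparin and incubated 6 hr at 37 C.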
Tau fibril ThT – tau fibrillization inhibition (ThT binding); P10636; recombinant tau K18 P301L (four-repeat tau fragment), heparin-induced fibrillization, ThT fluorescence; hit rate 2.1% among 270,000; Potency, µM (titrated, usually from 57.4 µM), for the others: at the highest dose activity, negative = inhibition, hits mostly inhibitors; further: nearly all actives have a fitted effect of over 55% in size
Target sequence (P10636 561-689 P618L limits assumed): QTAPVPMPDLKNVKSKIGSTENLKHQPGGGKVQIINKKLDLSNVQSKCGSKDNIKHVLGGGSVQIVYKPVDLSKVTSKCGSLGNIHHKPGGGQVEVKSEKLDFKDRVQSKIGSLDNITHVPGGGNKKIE
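Recombinant human tau K18 fragment […] carrying P301L, 15 uM unlabeled plus 0.24 uM Alexa 594-labeled, was fibrillized with 20 uM heparin in 100 mM sodium acetate pH 7 for 6 hr at 37 C; 30 uM ThT fluorescence read after 1 hr.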
TRb-SRC2 inh – inhibitors of human thyroid hormone receptor beta-SRC2 interaction. P10828. TRbeta-SRC2 peptide binding, fluorescence polarization; receptor liganded with 1 µM T3. Potency, µM (titrated, usually from 106 µM), for inactives: at the highest dose activity change, negative = inhibition, actives largely listed as inhibitors. hit rate 0.065% among 280,000. AID 1469;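 further: plate controls were bound peptide for no effect and peptide without receptor for full effect; nearly all actives have a fitted effect of over 50% in size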
Target sequence (P10828 whole entry, looked up): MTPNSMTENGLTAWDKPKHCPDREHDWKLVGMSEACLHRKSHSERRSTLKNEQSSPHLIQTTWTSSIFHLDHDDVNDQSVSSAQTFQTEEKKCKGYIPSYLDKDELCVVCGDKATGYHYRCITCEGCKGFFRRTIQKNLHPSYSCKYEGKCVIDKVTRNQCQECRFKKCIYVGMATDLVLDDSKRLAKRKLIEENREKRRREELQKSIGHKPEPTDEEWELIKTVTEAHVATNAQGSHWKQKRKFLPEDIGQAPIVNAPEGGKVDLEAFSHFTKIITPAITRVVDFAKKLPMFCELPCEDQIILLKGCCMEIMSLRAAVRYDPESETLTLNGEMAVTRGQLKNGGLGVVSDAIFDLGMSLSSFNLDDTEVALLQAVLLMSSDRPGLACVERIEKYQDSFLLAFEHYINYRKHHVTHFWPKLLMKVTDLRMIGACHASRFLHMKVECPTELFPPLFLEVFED
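Decrease in fluorescence polarization of 20 nM Texas Red SRC2 coactivator peptide flagged inhibition of its binding to 0.6 uM TRb LBD; 1 uM T3 included, incubation 5 hr, ex 555/em 632 nm.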
Tau FP inhib – tau fibrillization inhibition (FP). hit rate 0.39% among 280,000. K18 P301L tau heparin fibrillization, Alexa594 FP, 6 h. Potency, µM (doses to about 57.7 µM), without a hit: at the highest dose activity, negative = inhibition, most hits filed as inhibitors. P10636; further: nearly all actives have a fitted effect of over 55% in size
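Human tau K18 […] P301L fragment, 15 uM unlabeled plus 0.24 uM Alexa 594-labeled tau (final), with compound and 20 uM heparin in 100 mM sodium acetate pH 7; 6 hr at 37 C, then Alexa 594 FP read.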
* hit, by the source's call; [ ] = remark or other dose. Shown are actives, neighbours in structure and some others; about 3% of the full set was active somewhere. Unless noted, the call rests on the fitted dose curve; in most records, active means well fitted curve in the direction sought with a large enough effect; inconclusive means small, poorly fitted or top-dose-only effect, or another doubt; inactive means no such curve, though single readings can be large; an effect the other way counts as inactive or inconclusive. Unless noted, on the % scale 0 is the no-effect control and ±100 the full control effect; potency means the concentration at half of the fitted maximal effect.

Results for CC1CCCN(S(=O)(=O)c2ccc(NC(=O)Cn3nnc(-c4ccccc4F)n3)cc2)C1 (configuration not stated) ?
TexasRed fluor: 1.6%; Tau fluor cs: inconclusive; Tau fibril ThT: 7.7%; TRb-SRC2 inh: 4.3%; Tau FP inhib: 20µM*

How did Cn1c(=O)c2c(nc(N/N=C/c3ccc(OC(=O)c4ccco4)cc3)n2Cc2ccccc2)n(C)c1=O do in these assays?
TexasRed fluor: -5.2%; Tau fluor cs: 11.2µM*[quencher]; Tau fibril ThT: inconclusive; TRb-SRC2 inh: -0.2%; Tau FP inhib: 10.3%

Results for COc1ccccc1-n1c(C)c2c(OC)cccc(=O)c2c1C ?
TexasRed fluor: -1.5%; Tau fluor cs: -8.7%; Tau fibril ThT: inconclusive; TRb-SRC2 inh: -3.1%; Tau FP inhib: -3.6%

How did O=C(Nc1ccc(F)c(Cl)c1)Nc1csc2ccccc12 do in these assays?
TexasRed fluor: -4.0%; Tau fluor cs: 7.94µM*[quencher]; TRb-SRC2 inh: -2.7%; Tau FP inhib: inconclusive

How did Cc1ccc(-n2ncc(C(=O)Nc3ccc4c(c3)OCO4)c2C2CCN(C(=O)OC(C)(C)C)CC2)cc1 do in these assays?
TexasRed fluor: 1.3%; Tau fluor cs: 12.6µM*[quencher]; Tau fibril ThT: inconclusive; TRb-SRC2 inh: 1.8%; Tau FP inhib: -3.6%

How did CCN1CCN(c2cc(C)c3cc(NC(=O)/C=C/c4ccc(OCCC(C)C)cc4)ccc3n2)CC1 do in these assays?
TexasRed fluor: -0.4%; Tau fluor cs: inconclusive; Tau fibril ThT: 7.08µM*; TRb-SRC2 inh: 6.7%; Tau FP inhib: 5.1%

Results for COc1cc(/C=C/c2cc(OC(C)=O)c3ccccc3n2)c(OC(C)=O)c([N+](=O)[O-])c1 ?
TexasRed fluor: -3.2%; Tau fluor cs: 12.6µM*[quencher]; Tau fibril ThT: 3.16µM*; TRb-SRC2 inh: -17.2%; Tau FP inhib: inconclusive

How did Cc1c(CN2CCCC(C)C2)c(O)n(CCO)c(=O)c1C#N (configuration not stated) do in these assays?
TexasRed fluor: -1.0%; Tau fluor cs: -1.8%[2.34 µM]; Tau fibril ThT: -3.5%; TRb-SRC2 inh: -4.7%; Tau FP inhib: 3.6%

What do the screens show for `CCN1C(=O)/C(=C2\C=Cc3cc(C)ccc3N2CC)OC1=S`?
TexasRed fluor: 1.1%; Tau fluor cs: -8.7%; Tau fibril ThT: inconclusive; TRb-SRC2 inh: 1.4%; Tau FP inhib: 5.0%

What do the screens show for `Cc1ccccc1N=Nc1c(C)[nH]n(C(N)=S)c1=O`?
TexasRed fluor: -5.3%; Tau fluor cs: -18.1%; Tau fibril ThT: 14.1µM*; TRb-SRC2 inh: -7.8%; Tau FP inhib: 8.4%

Results for CC1=NN(c2ccccc2)C(=O)/C1=C\c1ccc(Oc2ccc([N+](=O)[O-])cc2[N+](=O)[O-])cc1 ?
TexasRed fluor: -6.8%; Tau fluor cs: 14.1µM*[quencher]; Tau fibril ThT: 14.1µM*; TRb-SRC2 inh: -21.6%; Tau FP inhib: inconclusive

Results for CCOC(=O)CSc1nc2sc3c(c2c(=O)n1-c1ccccc1)CC(C(C)C)OC3 (configuration not stated) ?
TexasRed fluor: inconclusive; Tau fluor cs: -12.0%; Tau fibril ThT: inconclusive; TRb-SRC2 inh: -16.8%; Tau FP inhib: -2.4%

How did O=C(CSc1nccn1-c1ncc(C(F)(F)F)cc1Cl)c1ccc(Cl)cc1 do in these assays?
TexasRed fluor: 1.3%; Tau fluor cs: -15.0%; Tau fibril ThT: 17.8µM*; TRb-SRC2 inh: 2.2%; Tau FP inhib: inconclusive

Results for Cc1cc(/C=N/n2cnnc2)c(O)c([N+](=O)[O-])c1 ?
TexasRed fluor: -8.8%; Tau fluor cs: -5.5%; Tau fibril ThT: 3.98µM*; TRb-SRC2 inh: -0.8%; Tau FP inhib: 11.0%

Results for COc1cc(O)c(CC=C(C)C)c(O)c1C(=O)CCc1ccc(O)cc1 ?
TexasRed fluor: -2.2%; Tau fluor cs: inconclusive; Tau fibril ThT: -3.1%; TRb-SRC2 inh: 3.6%; Tau FP inhib: 15.8µM*

What do the screens show for `COc1ccc(NC(=O)c2c(NCc3ccc(C)o3)sc3c2CCCCC3)c(OC)c1`?
TexasRed fluor: 112µM*[quencher]; Tau fluor cs: inconclusive; Tau fibril ThT: 17.8µM*; TRb-SRC2 inh: -25.2%; Tau FP inhib: inconclusive

Results for C1=C/CC/C=C/CC/C=C/CC/1 ?
TexasRed fluor: -3.7%[201 µM]; TRb-SRC2 inh: -11.5%[201 µM]

What do the screens show for `Cc1oc2cc3oc(=O)c(CC(=O)NCc4ccccc4)c(C)c3cc2c1C`?
TexasRed fluor: 0.0%; Tau fluor cs: 2.6%; Tau fibril ThT: -1.7%; TRb-SRC2 inh: -19.1%; Tau FP inhib: -4.2%

How did CO[C@H]1C[C@@H]2CC[C@@H](C)[C@@](O)(O2)C(=O)C(=O)N2CCCC[C@H]2C(=O)O[C@H](C(C)C[C@H]2CC[C@@H](O)[C@H](OC)C2)CC(=O)[C@H](C)/C=C(\C)[C@@H](O)[C@@H](OC)C(=O)[C@H](C)C[C@H](C)/C=C/C=C/C=C/1C (some centres not stated) do in these assays?
TexasRed fluor: -2.2%; Tau fluor cs: -4.1%; Tau fibril ThT: inconclusive; TRb-SRC2 inh: -5.2%; Tau FP inhib: -5.1%

What do the screens show for `CCn1c(C(=O)N2CCC(C(=O)NCCc3ccc(OC)cc3OC)CC2)cc2sccc21`?
TexasRed fluor: 22.4µM*[quencher]; Tau fluor cs: -20.1%; Tau fibril ThT: inconclusive; TRb-SRC2 inh: -9.7%; Tau FP inhib: 5.0%

How did O=C(/C=C/c1ccc([N+](=O)[O-])cc1)Nc1ncc([N+](=O)[O-])s1 do in these assays?
TexasRed fluor: -1.9%; Tau fluor cs: inconclusive; Tau fibril ThT: 3.55µM*; TRb-SRC2 inh: 2.8%; Tau FP inhib: 10.5%

How did CC(=O)Nc1ccc(-c2csc(Nc3cccc(C)n3)n2)cc1 do in these assays?
TexasRed fluor: -7.3%; Tau fluor cs: 20µM*[quencher]; Tau fibril ThT: inconclusive; TRb-SRC2 inh: 5.5%; Tau FP inhib: 7.6%

What do the screens show for `CCN(CC)c1ccc(C=N/C(C#N)=C(\N)C#N)cc1`?
TexasRed fluor: 20.1%; Tau fluor cs: 14.3%; Tau fibril ThT: 2µM*; TRb-SRC2 inh: 26.1%; Tau FP inhib: inconclusive

How did Cc1ccc(NC(=O)NCC2CCN(Cc3cccc(Cl)c3)CC2)c(Cl)c1 do in these assays?
TexasRed fluor: 0.9%; Tau fluor cs: -14.5%; Tau fibril ThT: -4.5%; TRb-SRC2 inh: -7.2%; Tau FP inhib: 0.7%

What do the screens show for `CCOc1ccc(C(=O)NC(=S)Nc2ccc(N3CCCCC3)cc2)cc1[N+](=O)[O-]`?
TexasRed fluor: -0.4%; Tau fluor cs: inconclusive; Tau fibril ThT: 3.55µM*; TRb-SRC2 inh: 6.6%; Tau FP inhib: 16.7%

How did CCN1CCN(c2oc(-c3ccc(COc4ccccc4C)o3)nc2C#N)CC1 do in these assays?
TexasRed fluor: 28.2µM*[quencher]; Tau fluor cs: -16.6%; Tau fibril ThT: -6.9%; TRb-SRC2 inh: -11.3%; Tau FP inhib: 7.6%

How did CC(C)(C)c1csc(NC(=O)c2ccc(Cl)s2)n1 do in these assays?
TexasRed fluor: -6.5%; Tau fluor cs: -21.9%; Tau fibril ThT: -17.6%; TRb-SRC2 inh: -2.2%; Tau FP inhib: -1.3%

How did O=C(Nc1cc(Cl)cc(Cl)c1)c1ccc(F)c(S(=O)(=O)N2CCCC2)c1 do in these assays?
TexasRed fluor: -2.5%; Tau fluor cs: inconclusive; Tau fibril ThT: -4.6%; TRb-SRC2 inh: 9.1%; Tau FP inhib: 14.1µM*

Results for Cc1cccc(N=Nc2c(C)[nH]n(C(N)=S)c2=O)c1C ?
TexasRed fluor: -1.0%; Tau fluor cs: -9.3%; Tau fibril ThT: 7.94µM*; TRb-SRC2 inh: -6.2%; Tau FP inhib: 9.6%
